# Laboratory results: ChEMBL document CHEMBL3988442, “University of Dundee, Small-Polar-MMV Screening Library” (2021)
# Screen size: about 38,000 compounds; about 1,200 (3.2%) showed an effect of 50% or more. The median lay at about -58%. What follows is part of a selection rich in strong results, with near analogues and random picks from the rest.
# Test system: Plasmodium falciparum
# Assay: Calibr Malaria Delayed Death Assay SOP
# Type: functional, organism-based
# Parameters: scale not given: in the data most compounds retested in dose-response had high values
# Conditions: concentration 4.99e-06 (unit not given; other assays of the set use mol/L)
row,SMILES,Percent Effect
1,CN(Cc1ccncc1)C1COC2(CCN(Cc3nccn3C)CC2)C1.O=C(O)C(F)(F)F.O=C(O)C(F)(F)F.O=C(O)C(F)(F)F (stereo not drawn),-27.83%
2,COc1ccc2c(ccn2CCC(=O)/N=c2\[nH]nc(C3CCCO3)s2)c1 (stereo not drawn),-157%
3,CCC(O)Cn1cc(C2=CCN(Cc3ccc(OC)cc3)CC2)cn1 (stereo not drawn),67.35%
4,Cc1cccc(N2CCC(N3CCC4(CCCNC4=O)C3)CC2)c1C (stereo not drawn),41%
5,O=C(N1CCSCC1)C1(O)Cc2ccccc2C1,-49.25%
6,Cn1c(N2CCOCC2)nc2cc(C(=O)N3CC(O)CO3)ccc21 (stereo not drawn),-166.7%
7,Cc1nc(C2CCCN2C(=O)CCOCc2ccccc2)no1 (stereo not drawn),-117.2%
8,COc1cc2c(cc1CNC(=O)C(C)n1ccnc1C(C)C)CCC2 (stereo not drawn),59.1%
9,Cc1csc(NC(=O)[C@@H]2C[C@H]3[C@H](CCN3S(C)(=O)=O)O2)n1,-110.3%
10,COc1cccc2c1OCC(Cc1cc(C(N)=O)ccn1)C2 (stereo not drawn),-54.91%
11,CSc1ccc(CNC2(c3ccc(F)cc3)CCOCC2)cc1,28.49%
12,COc1cc(C)c(-c2ccc(F)c3c2OC(CN)C3)cc1C (stereo not drawn),83.54%
13,O=C1NCCCCC1Sc1ccc(F)cc1F (stereo not drawn),-40.24%
14,COc1ccc(CN(C)Cc2cccc(C#N)c2)c(OC)c1,25.49%
15,CC(C)(C)CNCC1(O)CCCN(Cc2ccccc2F)C1=O (stereo not drawn),83.8%
16,COc1ccccc1C1(CNc2ccc(C(=O)N(C)C)cn2)CC1,-78.51%
17,CCN(CC)C(CNS(=O)(=O)c1ccc(C(N)=O)cc1)c1ccco1 (stereo not drawn),-82.08%
18,O[C@@H]1CN(Cc2cc(Cl)cc3cccnc23)C[C@@H]1O,-71.8%
19,NC(=O)c1ccc(CN2CCC(N3CCCCC3)CC2)cc1,-16.53%
20,COCCn1ccnc1C1CCCN(c2ncnc3c(C)csc23)C1 (stereo not drawn),-130.5%
21,COc1ccccc1NCC(=O)NCc1scnc1C,-101.9%
22,CC(C)CC(NCc1cscn1)c1ccccn1 (stereo not drawn),28.89%
23,Cc1cccnc1CNC[C@H]1Cn2cc(-c3ccccc3)nc2CO1,30.07%
24,Cc1nn(C)c(N2CCOCC2)c1CNC(C)c1ccccn1 (stereo not drawn),-39.11%
25,CC(C)C(=O)N1CCC2(CCN2CC2CC2)C1.O=C(O)C(F)(F)F (stereo not drawn),-79.93%

row,SMILES,Percent Effect
1,O=C(NC1CCN(CC2CC2)C1)N1CCC(OC2CCCCC2)CC1 (stereo not drawn),53.27%
2,CCc1c(C)nc2ccccc2c1N1CCC(NC(C)=O)CC1,21.66%
3,N#Cc1ccc(NCc2cccc(OCC3CCCO3)c2)nc1 (stereo not drawn),-77.93%
4,Cc1ccc(C(=O)N2CC[C@]3(C[C@@H](OCc4ccccn4)CO3)C2)nc1.O=C(O)C(F)(F)F.O=C(O)C(F)(F)F,-9.931%
5,CN1CCCC1CNC(=O)CCCOCc1ccccc1 (stereo not drawn),-50.92%
6,O=C(O)C(F)(F)F.O=S(=O)(C1CC1)N1CCC2(CCCN(c3ncccn3)C2)C1 (stereo not drawn),-10.57%
7,CC(C)c1nc(CN2CCOC(CNc3cccnn3)C2)cs1 (stereo not drawn),-68.41%
8,Cl.Cn1nc(C2CCCN(Cc3ccccc3)C2)c2nccnc21 (stereo not drawn),-32.54%
9,CNc1nc2c(s1)C(=O)CN(C(=O)NCCc1ccccc1)C2,-35.41%
10,COCc1cn([C@@H]2c3ccccc3C3(CCNCC3)[C@H]2O)nn1,-27.47%
11,Cc1[nH]ncc1C(C)NCc1ccc(F)cc1 (stereo not drawn),-52.77%
12,Cc1ccc(CN2CCCC3(CCN(Cc4ccoc4)CC3)C2)cc1.O=C(O)C(F)(F)F.O=C(O)C(F)(F)F,79.2%
13,O=C(O)C(F)(F)F.O=C(c1cccs1)N1CCOCC2(C1)CN(c1cccnc1)C(=O)CO2 (stereo not drawn),-98.48%
14,N#Cc1ccc(N2CCCC3(CCN(c4cccnc4)CC3)C2)cc1.O=C(O)C(F)(F)F,-71.51%
15,Brc1ccc(C2(NCc3noc(C4CC4)n3)CCC2)cc1,8.334%
16,Cc1ncc(CNC(C)(C)CO)c2cc(C(=O)c3ccc(Br)cc3)oc12,36.54%
17,Cc1nn(C)c2nc(N3CCCC3c3nccs3)sc12 (stereo not drawn),-63.74%
18,COc1ccc(Oc2cccc(C#N)n2)cc1CN1CCCC1,-26.21%
19,CCc1c(C)sc2nc3n(CC(N)=O)nc(SC)n3c(=O)c12,-38.8%
20,CS(=O)(=O)NCC1CCCCN1Cc1ccccc1C#N (stereo not drawn),-35.93%
21,CN(Cc1cccc(F)c1)C(=O)CS(=O)(=O)Cc1c(Cl)cccc1Cl,82.58%
22,Cn1nc(CN2CCCCC(N)C2)c2c(Cl)cccc21 (stereo not drawn),65.71%
23,CC(C1CCN(Cc2ccc(OC(F)F)cc2)CC1)N1CCOCC1 (stereo not drawn),-27.61%
24,Cc1cc2ccccc2n1CCC(=O)NCCN(C)S(C)(=O)=O,-87.62%
25,CCC(=O)N1CCC2(CC1)COc1ccccc1S(=O)(=O)N(C)C2,-32.01%

row,SMILES,Percent Effect
1,COCCS(=O)(=O)NC(C)c1ccccc1Cl (stereo not drawn),-65.19%
2,Cc1nccn1CCCN1CCCC(c2ccccc2)C1 (stereo not drawn),77.62%
3,Cc1ccc(CNCCC(O)(c2nccn2C)C(F)(F)F)o1 (stereo not drawn),72.37%
4,COCC1CN(CCOc2ccc(Cl)cc2)Cc2c1cnn2C.O=C(O)C(F)(F)F.O=C(O)C(F)(F)F (stereo not drawn),-4.236%
5,Cc1ccsc1C(=O)N1CCC2(CC1)C(=O)N(C)CCN2CC1CC1.O=C(O)C(F)(F)F,-41.45%
6,CN(Cc1nc2ccccc2c(=O)[nH]1)C[C@@H]1CCCN2CCCC[C@H]12,-16.14%
7,CC/N=c1\nc(NCC)nc2n1C(O)(Nc1ccc(C)cc1C)CS2 (stereo not drawn),-60.63%
8,COc1ccnc(NC(Cc2ccccc2)C(N)=O)n1 (stereo not drawn),-102.6%
9,COCCN1CCCC(c2nccnc2Nc2nc(C)cs2)C1 (stereo not drawn),-10.08%
10,O=C(O)C(F)(F)F.O=C(c1ccccn1)N1CCC2(CC1)COC(COCC1CCCC1)C2 (stereo not drawn),-17.9%
11,COc1ccc(COCC(O)CNC(=O)c2cc(C)oc2C)cc1 (stereo not drawn),-54.86%
12,CCN(CC)CC1CN(CCc2ccccc2)Cc2nccn2C1.O=C(O)C(F)(F)F.O=C(O)C(F)(F)F (stereo not drawn),57.03%
13,CCC(CNC1CCN(C(C)=O)CC1)Oc1ccccc1Cl (stereo not drawn),48.49%
14,O=C(c1ccoc1)N1CCC2(CCCN(c3ncc(F)cn3)C2)C1 (stereo not drawn),-22.39%
15,O=C(O)C(F)(F)F.O=C(O)C(F)(F)F.O=C(O)C(F)(F)F.O=C(O)C(F)(F)F.c1cc(CN2C[C@@H]3OCCN(CCN4CCCC4)[C@@H]3C2)ccn1,-114.9%
16,Fc1ccc(CN2CCC3(CC2)CCN(c2ncccn2)CC3)cc1.O=C(O)C(F)(F)F.O=C(O)C(F)(F)F,52.71%
17,CC1CN(CC(=O)NC2CCCC2)CCN1c1ccc2nncn2n1 (stereo not drawn),-5%
18,COCCn1ccnc1C1CCCN(c2ncnc3c2CCC3)C1 (stereo not drawn),-114.3%
19,O=C1CN(C(=O)c2cccc(C(F)(F)F)c2)CC(O)CN1CC1CC1 (stereo not drawn),-23.92%
20,Cc1nc(CN2CCCC(N(C)Cc3c(C)noc3C)C2)no1 (stereo not drawn),57.32%
21,O=C([C@@H]1CCO[C@@H]2CCN(CC3CC3)C[C@H]21)N1CCCCO1,-73.92%
22,O=C(O)C(F)(F)F.O=C([C@@H]1C[C@@H]2CCN(C3CCOCC3)C[C@H]2O1)N1CCOCC1,-14.29%
23,Cc1ccsc1CN(CCCN(C)C)Cc1ccccn1,76.79%
24,CCNC(=O)[C@@H]1C[C@H](N)CN1c1cc(C(F)(F)F)nc(N(C)C)n1,19.6%
25,Cc1nc2c(c(NCC(c3ccccc3C)N(C)C)n1)CCNC2 (stereo not drawn),-11.95%

row,SMILES,Percent Effect
1,Cc1cc(C)cc(OCCN(C)C(=O)NC(C)c2nncn2C)c1 (stereo not drawn),-106.2%
2,CCc1nc(N2CCC3(CCC(=O)N(Cc4ccncc4)C3)CC2)no1,-12.44%
3,O=C(O)C(F)(F)F.O=C1CCCN1Cc1nnc2n1CCN(Cc1ccoc1)CC2,-13.9%
4,CN(Cc1ccc2c(c1)OCCO2)Cn1nc(C(C)(C)C)ccc1=O,-39.48%
5,Cn1cncc1CNC1CC2(CCN(CC3CC3)CC2)c2ccccc21.O=C(O)C(F)(F)F.O=C(O)C(F)(F)F (stereo not drawn),-88.17%
6,CC(C)n1[nH]c(=O)c2c1NC(=O)CC2c1ccncc1 (stereo not drawn),-11.96%
7,CC(=O)N1CCO[C@@H]2CN(Cc3ccccc3Cl)C[C@@H]2C1.O=C(O)C(F)(F)F,-110.8%
8,Clc1ccc(C2(CNC3=NCCN3)CCCCC2)cc1.I,89.77%
9,Cc1cc(C)nc(Nc2cccc(C3CCCN(CCO)C3)n2)n1 (stereo not drawn),10.75%
10,COc1ccc(CN2CCC(C(N)=O)CC2)cc1SC(F)(F)F,63.84%
11,Cc1nnsc1C(=O)NCc1cccnc1N1CCc2ccccc2C1,-86.78%
12,Cc1nccc(-c2cccc(NCC(=O)N3CCOC(C)C3)c2)n1 (stereo not drawn),-139.7%
13,NC(=O)NC(=O)CCN1CCCC1c1cccc2c1OCCO2 (stereo not drawn),22.71%
14,Cc1cc(NC(=O)CCN2CCCCC2Cn2cccn2)no1 (stereo not drawn),-23.88%
15,O=C(Cc1ccncc1)N1CCC2(CC1)CC(c1ccccc1)CO2.O=C(O)C(F)(F)F (stereo not drawn),-32.94%
16,CC1(C)CN(Cc2c[nH]c(CC3CCCC3)n2)CC[C@]1(C)O,-34.05%
17,Cc1ccoc1C(=O)N1Cc2c(CN3CCCCC3)nn(C)c2C1.O=CO,-35.59%
18,N#Cc1cccc(OCCN2CCCC2C(=O)Nc2nccs2)c1 (stereo not drawn),-33.68%
19,c1cc(-c2cn[nH]c2)ccc1CN1CCCCC1,-42.56%
20,CSc1ccc(OCCN2CCNC(=O)CC2)cc1,-70.99%
21,COc1ccccc1N1CCC(CNCc2cccc(O)c2)C1 (stereo not drawn),55.7%
22,Cc1ncc2c(n1)CN(Cc1nc(-c3ccco3)oc1C)CC2,-128.1%
23,CCOc1ccc(Cl)cc1CNCCCn1ccnc1,51.78%
